{"source": "PubChem BioAssay (NCI)", "note": "Compounds without any hit were thinned out: in the full panel of roughly 83,000, 20% have a hit.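 Cell lines were cultured in 96-well plates, exposed to a single compound concentration, and assessed for percent growth 48 hours later.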 The source made the active and inactive calls.", "data": [{"system": "MCF7 breast", "assay": "NCI-60 one-dose screen, 48 h (100 = growth as untreated, 0 = no growth, -100 = all killed)", "conditions": "10 µM", "experimental": "Growth inhibition of the MCF7 human tumor cell line is measured as a screen for anti-cancer activity. Cells are grown in 96 well plates and exposed to the test compound for 48 hours. Compounds are tested at a single concentration, which is 10^-5 M for most compounds. The reported endpoint is percent growth (GI% or GIPRCNT), where numbers from 0 - 100% represent growth inhibition, and numbers from -100% - 0 represent cell death. For example, a value of 40 represents 60% growth inhibition. A value of 0 means no net growth occurred over the course of the experiment. A value of -40 indicates 40% of cells at the beginning of the experiment died by the end of the experiment. A value of -100 means all cells are dead at the end of the experiment.\nNCI-60 Human Tumor Cell Lines Screen was performed using the standard one-dose NCI protocol, which is described in more detail at https://dtp.cancer.gov/discovery_development/nci-60/default.htm.\nCompounds with GIPRCNT values below 10 were considered active. Activity score was based on GIPRCNT using the following formula: […]\nScore is 0 for GIPRCNT values of 100 or above, 50 for GIPRCNT values of 0, and 100 for GIPRCNT values of -100.", "values": [{"smiles": "CC(C)c1ccc(C(=O)Nc2sc3c(c2C(N)=O)CCC(=O)C3=O)cc1", "growth": "79.3% (inactive)"}, {"smiles": "N#Cc1c(NC(=O)c2ccc(C(F)(F)F)cc2)sc2c1CCC(O)=C2", "growth": "9.26% (active)"}, {"smiles": "COc1ccc(OC)c(-c2cc(-c3c[nH]c4ccccc34)nc(N)c2C#N)c1", "growth": "3.84% (active)"}, {"smiles": "O=C(CNc1nc(-c2ccccc2)cs1)Nc1cccc([N+](=O)[O-])c1", "growth": "-81.6% (active)"}, {"smiles": "CN1CCc2c(sc3ncnc(N/N=C/c4ccc5ccccc5c4)c23)C1", "growth": "20.7% (inactive)"}, {"smiles": "N#Cc1ccc(-c2nn(-c3ccc(C(=O)O)cc3)cc2CNc2cc(Cl)cc(Cl)c2)cc1", "growth": "27.3% (inactive)"}, {"smiles": "CN(CCO)c1oc(-c2ccccc2)nc1[P+](c1ccccc1)(c1ccccc1)c1ccccc1", "growth": "0.978% (active)"}, {"smiles": "COC(=O)c1c(C(=O)OC)c2n(c1C)[C@@H]([C@@H](C)[C@H]1CC[C@H]3[C@@H]4CCC5=CC(=O)CC[C@]5(C)[C@H]4CC[C@]13C)SC2", "growth": "4.29% (active)"}, {"smiles": "O=C(CNc1nc(-c2ccccc2)cs1)Nc1ccc(Br)cc1", "growth": "-82.2% (active)"}, {"smiles": "COc1ccccc1[C@H]1C(C(=O)c2ccc(Cl)cc2)C2(N[C@@H]1c1ccccc1)C(=O)Nc1ccc(Cl)cc12", "note": "(stereo not given in full)", "growth": "-4.87% (active)"}, {"smiles": "O/N=C(\\CSc1nnc(-c2c[nH]c3ccccc23)n1-c1ccccc1)c1ccc(Br)cc1", "growth": "-42.5% (active)"}, {"smiles": "O=S(=O)(c1ccc(Cl)cc1)c1nc(-c2ccccc2)oc1S(=O)(=O)c1ccc(Cl)cc1", "growth": "36.3% (inactive)"}, {"smiles": "CCN(CC)CCOc1ccc(C(=C(C)c2ccccc2)c2ccc(OCCN(CC)CC)cc2)cc1", "growth": "-61.8% (active)"}, {"smiles": "CCCn1c(=O)c2[nH]c(-c3ccc(OCc4nc5ccc(F)cc5[nH]4)cc3)nc2n(CCC)c1=O", "growth": "8.76% (active)"}, {"smiles": "CC(=C(c1ccc(OCCN2CCCCC2)cc1)c1ccc(OCCN2CCCCC2)cc1)c1ccccc1", "growth": "-48.3% (active)"}, {"smiles": "Cc1cc(C)nc(NS(=O)(=O)c2ccc(N/C(N)=N/c3nccc(-c4cccs4)n3)cc2)n1", "growth": "67.6% (inactive)"}, {"smiles": "CN1CCN(c2ccc(Nc3nc(N4CCN(S(=O)(=O)c5ccc(F)cc5)CC4)c4sccc4n3)cc2)CC1", "growth": "-77.6% (active)"}, {"smiles": "COc1cnc2c(c1)C(=O)c1c-2n(CCCNCCO)c(=O)c2cc(OC)c(OC)cc12", "growth": "5.82% (active)"}, {"smiles": "CCN1CCN(Cc2ccc(NC(=O)c3cccc(-n4cc(-c5ccc(NC(C)=O)nc5)nn4)c3)cc2C(F)(F)F)CC1", "growth": "70.4% (inactive)"}, {"smiles": "CCOc1ccc(/C=N/NC(=O)Cn2nc(Cc3ccccc3)c3onc(C)c3c2=O)cc1", "growth": "28.3% (inactive)"}, {"smiles": "CCOC(=O)C1=C(N)N(c2ccc(C)cc2)C2=C(C(=O)CC(C)(C)C2)C1c1ccccc1OC", "note": "(stereo not given)", "growth": "93.5% (inactive)"}, {"smiles": "O=C(CNc1nc(-c2ccccc2)cs1)Nc1ccc([N+](=O)[O-])cc1Cl", "growth": "9.27% (active)"}, {"smiles": "O=c1[nH]c2ccccc2cc1CSc1ccc(Nc2nccc(-c3ccc(C(F)(F)F)cc3)n2)cc1", "growth": "25.3% (inactive)"}, {"smiles": "CC1(c2ccccc2)NC(=O)N(CC(=O)Nc2ccc(C(=O)/C=C/c3ccc(Br)cc3)cc2)C1=O", "note": "(stereo not given)", "growth": "-42.6% (active)"}, {"smiles": "[2H]C([2H])([2H])Oc1ccc2ncc(C#Cc3cncc(C(=O)Nc4ccc(CN5CCN(C)CC5)c(C(F)(F)F)c4)c3)n2n1", "growth": "-61% (active)"}, {"smiles": "CNC(=O)c1cccc(N2CCc3c2ccc(NC(=O)Nc2ccc(N4CCN(C)CC4)c(C(F)(F)F)c2)c3F)c1", "growth": "-79.8% (active)"}, {"smiles": "CC(=O)Nc1ccc(-c2cn(-c3cccc(C(=O)Nc4cc(CN5CCOCC5)cc(C(F)(F)F)c4)c3)nn2)cn1", "growth": "-84% (active)"}, {"smiles": "COc1ccc(C(=O)Nc2sc3c(c2C#N)CCC(=O)C3)cc1C(F)(F)F", "growth": "-10.1% (active)"}, {"smiles": "C/C(=C\\CSc1ccccc1C(=O)O)CCCC(C)CCCC(C)CCCC(C)C", "note": "(stereo not given)", "growth": "50.4% (inactive)"}, {"smiles": "O=C(Nc1ccc(F)c(Cl)c1)c1cc(-c2ccc(F)cc2F)ccc1O", "growth": "-16.1% (active)"}, {"smiles": "O=C(/C=C/Nc1ccccc1)c1ccc2c(c1)Nc1ccccc1S2", "growth": "68.6% (inactive)"}, {"smiles": "CCCn1c(=O)c2[nH]c(-c3ccc(OCc4nc5ccccc5[nH]4)cc3)nc2n(CCC)c1=O", "growth": "17.4% (inactive)"}, {"smiles": "O=c1[nH]n(C(=S)N/N=C/c2ccc(F)cc2)c(=O)c2ccccc12", "growth": "15.9% (inactive)"}, {"smiles": "CNC(=O)c1cc(-c2ccc(NC(=O)Nc3ccc(C)cc3)cc2)nc2cccnc12", "growth": "45.6% (inactive)"}, {"smiles": "COc1cc2c3c(n(CCCN4CCOCC4)c(=O)c2cc1OC)-c1nc2c(cc1C3=O)OCO2", "growth": "14% (inactive)"}, {"smiles": "CC(C)(C)Nc1nc2cc(Cl)c(Cl)cc2nc1S(C)(=O)=O", "growth": "58.8% (inactive)"}, {"smiles": "COc1ccc2[nH]cc(/C=N/Nc3ccc(Br)cn3)c2c1", "growth": "3.69% (active)"}, {"smiles": "COc1ccc(/C=N/N=C(\\C)c2ccc3c(c2)Nc2ccccc2S3)cc1O", "growth": "11.9% (inactive)"}, {"smiles": "CO[C@@H]1CSS[C@H]1Cn1nc(-c2ccc(Oc3ccccc3)cc2)c2c(N)ncnc21", "growth": "30.7% (inactive)"}, {"smiles": "CC1(C)CC[C@]2(C(=O)Nc3ccccc3)CC[C@]3(C)C(=CC[C@@H]4[C@@]5(C)CC[C@H](N)C(C)(C)[C@@H]5CC[C@]43C)[C@H]2C1", "growth": "-73.8% (active)"}]}]}
